Compound activity from PubChem BioAssay.
This is a sample that favours compounds with a hit; in the whole collection about 4.2% have one here.
hgDAF-12 ag = hgDAF-12 agonism, primary luciferase screen; HEK293 GAL4-hgDAF12 UAS-luciferase reporter, agonist luminescence; normalized to butyrate control; activation, % at 6.8 µM; 1.8% of 370,000 active; AID 687014;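 active = activation above a cutoff set at the mean of all screened compounds plus 3 SD, cut at about 10% in these data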;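 also: 0% = DMSO wells and 100% = sodium butyrate wells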
DAX1 inh = blocks DAX1 repression of SF-1 activated StAR promoter; HEK293T StAR-luciferase reporter, SF-1/DAX-1 repression relief; inhibition, % at 6.8 µM; 1.1% of 370,000 active; AID 652010;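 active = inhibition above the mean over all tested compounds plus 3 SD, cut at about 3.6% in these data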;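 also: 0% = DAX-1 cells with DMSO and 100% = cells lacking DAX-1 with DMSO; higher inhibition means more luminescence from relief of DAX-1 repression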
hcDAF12 agonist = activates DAF-12 receptor from parasite H. contortus; activation, % at 6.8 µM; 1.4% of 370,000 active; HEK293 hcDAF-12 lit1-tk-luc reporter, luminescence; 0% DMSO, 100% Δ7-dafachronic acid; AID 652067;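 active = activation above the mean of all tested compounds plus 3 SD, cut at about 5.5% in these data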;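 also: 100% = response to 3 µM Δ7-dafachronic acid high control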
ssDAF-12 act = activates DAF-12 receptor from parasite S. stercoralis; HEK293 ssDAF-12/GRIP1 lit1-tk-luc reporter, luminescence; % of 3 µM dafachronic acid response; activation, % at 6.8 µM; 1% of 370,000 active; AID 652126;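 active = activation above the mean over all tested compounds plus 3 SD, cut at about 0.9% in these data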;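 also: 0% = DMSO-only wells and 100% = 3 µM delta7-dafachronic acid wells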
esBAF inh = inhibitors of esBAF chromatin remodeling in mouse ES cells; 2% of 350,000 active; Bmi1-luciferase knock-in reporter, 24 h; 100% = twice the neutral-well signal; AID 602393; reporter increase, % at 12.5 µM; in the data active = activation above about 40%; inconclusive = no clear call, values can overlap the other calls;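 also: 0% = median of the plate's neutral control wells and 100% = double that signal; a rise in the Bmi1 reporter signal indicates esBAF inhibition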
Wnt act = activators of Wnt/beta-catenin signaling | Wnt/beta-catenin reporter cell assay, activator, plate reader | activation, % at 9.35 µM | 1.2% of 300,000 active | AID 743398; in the data active = activation above about 30%, passing the limit was not always enough; inconclusive = no clear call, values can overlap the other calls;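 also: 0% = neutral control wells and 100% = positive control wells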
* hit, by the source's call; ? = inconclusive; · = not tested or not shown.

SMILES	hgDAF-12 ag	DAX1 inh	hcDAF12 agonist	ssDAF-12 act	esBAF inh	Wnt act
O=C(Nc1ccc(NC(=O)c2cccs2)cc1)c1ccco1	6	2	-1	-1	48*	·
COc1ccc(S(=O)(=O)N(C)C[C@@H]2Oc3c(NC(=O)C4CCOCC4)cccc3C(=O)N([C@@H](C)CO)C[C@H]2C)cc1	·	·	·	·	-2	·
CC(=O)NCCN=C(C)c1sc2ccccc2c1O	6	1	1	1	41*	·
CC(C)N(CCNC(=O)c1ccc(OCC2CCCO2)cc1)C(C)C (stereo not given)	-2	1	-2	-1	-7	-1
COc1cccc(-c2ccc3c(c2)[C@H]2[C@H](CCN2C(=O)c2cccc(F)c2)[C@H](CO)N3)c1	·	·	·	·	5	·
CCC(=O)Nc1ccc2c(c1)C(=O)N(C)C[C@H](OC)[C@@H](C)CN(C(=O)c1ccc(F)cc1)[C@@H](C)CO2	·	·	·	·	7	·
Cn1c(CNc2nc3ccccc3n2CCN2CCCCC2)nc2ccccc21	-2	0	-2	-1	-5	-2
C[C@@H]1CN([C@@H](C)CO)S(=O)(=O)c2ccc(C#CC3CC3)cc2O[C@@H]1CN(C)C	·	·	·	·	-3	·
COc1cccc(-c2nc(NCc3cccnc3)c3ccccc3n2)c1O	3	0	5.9*	0	19	13
CCNC(=O)C[C@H]1CC[C@@H]2[C@H](COc3ccc(NC(=O)C4CCCCC4)cc3C(=O)N2C)O1	·	·	·	·	2	·
C[C@H](CO)N1C[C@H](C)[C@@H](CN(C)Cc2ccc(C(=O)O)cc2)OCCCC[C@H](C)Oc2ccc(NC(=O)C3CCCCC3)cc2C1=O	·	·	·	·	-3	·
COc1ccc(C(=O)NC(=S)NC(C)(C)C)cc1Br	4	0	1	-1	59*	1
O=C(Nc1ccccc1)C1=C[C@@H](C2CC2)C[C@@H](OCCCCO)O1	7	1	5	0	67*	?
Cc1nc2c(-c3ccccc3)c[nH]n2c(=O)c1Cc1ccccc1	6	2	1	-1	47*	6
O=C1CC(N2CCN(c3ccccn3)CC2)C(=O)N1c1ccc(F)cc1 (stereo not given)	1	0	0	1.7*	·	-1
C[C@H](CO)N1C[C@H](C)[C@@H](CN(C)CC2CCOCC2)Oc2ncc(C#Cc3ccncc3)cc2C1=O	·	·	·	·	1	·
COC(=O)N(C)C[C@@H]1OCc2ccccc2-c2c(n(C)c3ccccc23)C(=O)N([C@H](C)CO)C[C@@H]1C	-3	3.8*	0	-1	6	-2
O=C(NNC(=O)c1ccc2c(=O)n3c(nc2c1)CCC3)c1ccc(F)cc1	-1	1	-1	-1	·	1
C[C@@H]1CN([C@@H](C)CO)C(=O)c2cc(NC(=O)Cn3cnnn3)ccc2O[C@@H]1CN(C)S(C)(=O)=O	·	·	·	·	0	·
O=C(Cc1csc(NC(=O)Nc2ccc(Cl)cc2)n1)NCc1cccnc1	3	0	-1	-1	45*	12
O=C(N[C@@H]1CC[C@H](CCNC(=O)C2CCC2)O[C@H]1CO)c1ccccn1	·	·	·	·	-5	·
Cc1cc(-c2nnc(CCC(=O)N(CC3CCC3)CC3CCCO3)o2)no1 (stereo not given)	5	0	-1	0	47*	-1
S=C(Nc1ccc2c(c1)OCO2)N1CCN(Cc2ccco2)CC1	11*	3	2	0	·	3
Cc1ccc(S(=O)(=O)NCC[C@@H]2CC[C@H](NS(=O)(=O)c3ccccc3Cl)[C@@H](CO)O2)cc1	·	·	·	·	4	·
CCSc1nnc2c(n1)[nH]c1c(C)cccc12	2	0	2	-1	89*	·
SMILES	hgDAF-12 ag	DAX1 inh	hcDAF12 agonist	ssDAF-12 act	esBAF inh	Wnt act
Cc1ccc(-c2nc3c4ccccc4ccn3c2Cc2cccc(F)c2)cc1	2	1	4	0	·	-2
Cc1ccc(CSc2nnc(-c3cccc4ccccc34)o2)cc1	0	0	-1	-1	-3	0
Oc1ccc(Cl)cc1C1=Nc2ccccc2N=C(c2ccco2)C1	7	1	1	-1	26	5
N#C/C(=C\c1c[nH]c2ccccc12)C(=O)NC1CC1	9	2	2	0	71*	8
O=C1c2ccccc2C(=O)N1CCCOc1ccccc1	3	1	4	-1	?	8
CNC(=O)C[C@@H]1CC[C@H]2[C@@H](COc3ccc(NC(=O)Nc4ccc(F)cc4)cc3C(=O)N2C)O1	·	·	·	·	-4	·
